Pf growth 96h: Primary qHTS for delayed death inhibitors of the malarial parasite plastid, 96 hour incubation; AID 504834, 2011; Potency, µM (top dose mostly 28.7 µM), inactives show top-dose activity change, negative = inhibition, most hits filed as inhibitors; P. falciparum luciferase reporter growth, 96 h; 320,000 compounds, 6.9% hits; note: potency is the fitted concentration of half-maximal effect; % is set by controls: 0 for no effect and ±100 for the full control effect
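Parasite growth measured via integrated firefly luciferase reporter in P. falciparum. Infected erythrocytes at 2% hematocrit, 0.05% parasitemia final were treated 96 hours at 37 C under 5% CO2, and luminescence was read.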
HCV inh: qHTS Assay for Inhibitors of Hepatitis C Virus (HCV). Huh7.5.1 HCVcc-Cre infection, luciferase reporter, 44 h. Potency, µM (series often up to 41.8 µM), for the others: top-dose activity change, negative = inhibition, hits mostly inhibitors. 340,000 compounds, 3.4% hits. AID 651820, 2012; note: potency is the fitted concentration of half-maximal effect; % is set by controls: 0 for no effect and ±100 for the full control effect
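Whole-lifecycle infectious HCVcc-Cre system; cells 1,000/well, compound then virus (~0.5 moi) added 4 h after plating, 44 h culture. Luciferase read 15 sec following 15 min substrate incubation, room temp.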
AMA1 RON2 block: qHTS for Inhibitors of AMA1-RON; Towards Development of Antimalarial Drug Lead: Primary Screen; Plasmodium falciparum AMA1 (3D7) - RON2 peptide interaction; AlphaScreen AMA1-biotinylated RON2 peptide binding; Potency, µM (highest dose often 58.2 µM), for the others: at the highest dose activity change, negative = inhibition, actives largely listed as inhibitors; 360,000 compounds, 0.2% hits;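 note: potency is the fitted concentration of half-maximal effect; 0% = vehicle wells and -100% = peptide control; nearly all actives have a fitted effect of over 45% in size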
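AMA1 (3D7) with his tag at 25 nM final met compounds first, then biotinylated RON2 peptide at 25 nM; detection used donor plus acceptor beads, 10 µg/mL apiece, read by AlphaScreen after 30 min at room temperature.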
Pf growth 48h: Primary qHTS for delayed death inhibitors of the malarial parasite plastid, 48 hour incubation. P. falciparum luciferase growth in erythrocytes, 48 h. Potency, µM (titrated, usually from 28.7 µM), for the others: at the highest dose activity change, negative = inhibition, usual class: inhibitors. 310,000 compounds, 5.9% hits. AID 504832, 2011; note: potency is the fitted concentration of half-maximal effect; % is set by controls: 0 for no effect and ±100 for the full control effect
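Compounds are pin-transferred into medium, infected erythrocytes (2% hematocrit, 0.1% parasitemia final) are added, and plates sit one parasite generation at 37 C in 5% CO2. Detection reagent is then added and luminescence measured.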
Cycloheximide cs: Cycloheximide Counterscreen for Small Molecule Inhibitors of Shiga Toxin | AID 2314, 2010 | cell reporter, cycloheximide protein synthesis inhibition counterscreen | max response, % | 300,000 compounds, 12% hits; in the data active = max response mostly above about 13%, no sharp cut-off; inactive = mostly below about 14%; note: read at 38.3 µM for the half of the compounds with a filed dose; 0% is about no effect
Shiga toxin inh: A qHTS for Small Molecule Inhibitors of Shiga Toxin; Vero cells, Shiga toxin protein synthesis inhibition reporter; inhibition, % at 38.7 µM; 290,000 compounds, 9.2% hits; AID 2315, 2010; in the data active = inhibition mostly above about 28%, no sharp cut-off; inactive = mostly below about 43%; note: 0% is about no effect
An asterisk follows results filed as active; ? = inconclusive; · = no result shown; [ ] = another dose, or the depositor's remark. Only some compounds are listed: those with a hit (about 21% of all), similar ones and a draw of the others. Unless noted, calls come from the whole dose curve; as a rule, active = well fitted curve in the direction sought with a large enough effect; inconclusive = small, poorly fitted or top-dose-only effect, or another doubt; inactive = no such curve, though single readings can be large; an effect the other way counts as inactive or inconclusive.

SMILES	Pf growth 96h	HCV inh	AMA1 RON2 block	Pf growth 48h	Cycloheximide cs	Shiga toxin inh
O=C(NNC(=O)c1ccccc1[N+](=O)[O-])Nc1ccc(Cl)cc1	0%	6%	102%	16%	14	35
COC(=O)c1sccc1-c1ccc(/C=N/OCc2c(Cl)cccc2Cl)o1	?	-21%	10%	-2%	0	9
Cc1cc(-c2nnc(SCC(=O)Nc3ccc(Br)cc3F)n2N)n[nH]1	?	8%	17%	-14%	9	-2
CCCOc1ccc2ccccc2c1/C=C1\SC(=O)NC1=O	?	8%	-12%	-18%	-1	·
CN(C)C(CNC(=O)c1ccccc1OCc1ccc(Cl)cc1)c1ccco1 (stereo not drawn)	?	18µM*	-4%	?	·	·
CC1Cc2nc(SCC(=O)N3CCN(c4ccccc4)CC3)n(CCc3ccccc3)c(=O)c2S1 (stereo not drawn)	?	?	-24%	9.3µM*	7	19
COc1ccc(OCC(=O)NC(=S)NNC(=O)COc2ccc(Br)cc2Cl)cc1	0%	0%	51%	22%	2	15
COc1ccc(-c2csc(Nc3ccc(Oc4ccccc4)cc3)n2)cc1	·	·	-20%	·	·	·
O=C(/C=C(\O)c1ccccc1)C(=O)NNC(=O)c1ccccc1	3%	7%	95%	56%	39*	52*
CCOC(=O)c1sc2nc3n(c(=O)c2c1C)CCC3	37%	-7%	10%	26%	-3	20
O=c1c2c3c(sc2n2cnnc2n1Cc1ccccc1)CN(Cc1ccccc1)CC3	?	7.9µM*	?	10µM*	-2	14
Cc1c2c(n3c(nc4ccccc43)c1C#N)N(CCN(C)C)CC2	74%	11µM*	-4%	2.1µM*	1	-25
CCN(Cc1ccccc1)S(=O)(=O)c1ccccc1Br	·	-28%	101%	·	·	·
O=C1Nc2ccccc2SC1c1ccccc1Cl (stereo not drawn)	·	8%	-11%	·	·	·
CC(=O)N(CCc1cccc(C)c1)Cc1cc2ccc(C)cc2[nH]c1=O	0.074µM*	-1%	0%	-26%	-1	-15
CC(C)c1ccc(-c2c(C#N)c(N)nc(SCC(=O)N3CCCCCC3)c2C#N)cc1	5.2µM*	9%	9%	·	-4	-18
C(=NOCCc1ccccc1)c1ccccn1	·	7%	12%	·	·	·
COc1ccc(/C=N/Nc2cc(OC)ncn2)cc1	-6%	5%	-17%	212%	25*	97*
O=C(CNC(=O)Cc1ccc(Cl)cc1)NCc1ccco1	-22%	18%	18%	6%	-1	-7
O=C(N/N=C/c1ccc[nH]1)c1c[nH]c2ccccc12	-27%	0.89µM*	67%	-15%	52*	111*
c1cncc(CN2CCN(c3cc(-c4cnc5ccccc5c4)nc4ccnn34)CC2)c1	·	·	5%	·	·	·
O=C(Nc1ccc2nc3n(c(=O)c2c1)CCCCC3)c1cc([N+](=O)[O-])ccc1F	?	?	-2%	4%	37*	32*
CCCCN(C)C(=O)CCCc1c[nH]c2ccccc12	14%	-7%	-15%	?	17*	42*
COc1ccc(NC(C)=O)cc1S(=O)(=O)NC(Cc1ccccc1)C(=O)NCc1ccccc1C (stereo not drawn)	?	2%	-2%	?	16*	10
CC(COc1ccc(/C=C/c2ccccc2)cc1)[N+](C)(C)C (stereo not drawn)	0.93µM*	-22%	-10%	1.3µM*	·	·
SMILES	Pf growth 96h	HCV inh	AMA1 RON2 block	Pf growth 48h	Cycloheximide cs	Shiga toxin inh
Cc1ccccc1Nc1nc(-c2sc(NC(=O)c3ccco3)nc2C)cs1	?	?	13%	12µM*	9	16
O=C(Nc1ccc(C(=O)N2CCCC2)cc1)c1ccccc1Br	-7%	10%	-10%	28%	11*	35
OCC1=C[C@@H](O)[C@@H]2C=CO[C@@H](O[C@@H]3O[C@H](CO)[C@@H](O)[C@H](O)[C@H]3O)[C@H]12	·	51%	12%	·	·	·
CCCNC(=O)N1CCC(n2nccc2NC(=O)CCOc2ccccc2)CC1	?	10%	22%	6%	0	-3
O=c1ccnc(S/C=C/c2ccccc2)[nH]1	6%	3%	2%	14%	35*	23
CC1=NCCN1CCNC(=O)Nc1ccc(C(C)(C)C)cc1	30%	-9%	1%	9%	1	11
O=C(Nc1cccc(F)c1)NC1(C(=O)NCC2CCCO2)CCCCC1 (stereo not drawn)	7%	-5%	-4%	3%	-3	4
CCOc1ccc2[nH]c3c(NCCC(C)C)ncnc3c2c1	?	-26%	2%	?	14*	29
O=C(NC1=NCCS1)c1cccc(S(=O)(=O)N2CCOCC2)c1	-10%	13%	1%	-16%	·	·
O=C(Nc1nc(-c2ccc(Cl)cc2)cs1)c1cccnc1	·	0%	-7%	-3%	-3	-23
Cc1ccc(C)c(C(=O)COC(=O)c2n[nH]c3ccccc23)c1	·	-27%	-23%	·	·	·
COc1ccc(N2CCN(C(=O)c3c(C)nn(-c4ccccc4)c3C)CC2)cc1	-2%	-25%	-6%	-13%	-3	-3
Cc1ccc(C)c(NC(=S)/C(=C(\[O-])c2ccc(Cl)s2)[n+]2ccccc2)c1	5.9µM*	-12%	-1%	?	11	35
Cc1nc(NC(=O)c2ccncc2)sc1C(=O)N(C)C	?	7%	7%	22%	10	-12
COc1ccc(S(=O)(=O)NCCC(=O)Nc2ccc(C)cc2)cc1	21%	-15%	-7%	3%	2	-13
CN(CCc1cnn(C)c1)C(=O)CCc1nnc(CCCc2ccccc2)o1	?	9%	13%	-4%	17*	36*
CCNc1nc(NC(C)(C)C)nc(SCC(N)=O)n1	?	-8%	-9%	-11%	-4	-6
CC1(c2ccc3ccccc3c2)NC(=O)N(CC(=O)N2CCN(Cc3ccc(C#N)cc3)CC2)C1=O (stereo not drawn)	-13%	1.3µM*	-20%	?	·	·
COc1ccc(C(=O)Nc2ccc(CN3CCOCC3)cc2)cc1Br	6%	-28%	0%	9%	10	7
O=C1NC[C@H](CC2CCCCC2)N(CCc2cccc(F)c2)C1=O	?	12%	39%	?	·	·
CCOC(=O)C(=CNc1ccc(NC2=NCC(C)S2)cc1)C(=O)OCC (stereo not drawn)	0%	?	-5%	9.3µM*	-5	-7

High-throughput results from PubChem BioAssay.
